Compounds with a hit are over-represented: about 11% of the library has one in this group of screens.
ALDH1A1 inh – ALDH1A1 (human) enzyme inhibition. P00352. Potency, µM (highest dose often 75.3 µM), for inactives: at the top dose activity, negative = inhibition, most hits filed as inhibitors. Purified ALDH1A1, NADH fluorescence, propionaldehyde substrate. 7.3% of 220,000 active; active = well fitted inhibition curve with a large enough effect, not every such curve was filed as active; inconclusive = small, poorly fitted or top-dose-only effect, or another doubt; inactive = no such curve, though single readings can be large or run the other way;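 note: potency is the fitted concentration of half-maximal effect; plate controls were no enzyme wells and a reference inhibitor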
12-hLO inh – inhibitors of human 12-lipoxygenase (ALOX12). P18054. purified 12-hLO, xylenol orange hydroperoxide absorbance. Potency, µM (titrated, usually from 57.1 µM), inactives show top-dose activity change, negative = inhibition, hits mostly inhibitors. 0.12% of 150,000 active. AID 1452; note: potency is the fitted concentration of half-maximal effect; nearly all actives have a fitted effect of over 55% in size
Target sequence (P18054 whole entry, looked up): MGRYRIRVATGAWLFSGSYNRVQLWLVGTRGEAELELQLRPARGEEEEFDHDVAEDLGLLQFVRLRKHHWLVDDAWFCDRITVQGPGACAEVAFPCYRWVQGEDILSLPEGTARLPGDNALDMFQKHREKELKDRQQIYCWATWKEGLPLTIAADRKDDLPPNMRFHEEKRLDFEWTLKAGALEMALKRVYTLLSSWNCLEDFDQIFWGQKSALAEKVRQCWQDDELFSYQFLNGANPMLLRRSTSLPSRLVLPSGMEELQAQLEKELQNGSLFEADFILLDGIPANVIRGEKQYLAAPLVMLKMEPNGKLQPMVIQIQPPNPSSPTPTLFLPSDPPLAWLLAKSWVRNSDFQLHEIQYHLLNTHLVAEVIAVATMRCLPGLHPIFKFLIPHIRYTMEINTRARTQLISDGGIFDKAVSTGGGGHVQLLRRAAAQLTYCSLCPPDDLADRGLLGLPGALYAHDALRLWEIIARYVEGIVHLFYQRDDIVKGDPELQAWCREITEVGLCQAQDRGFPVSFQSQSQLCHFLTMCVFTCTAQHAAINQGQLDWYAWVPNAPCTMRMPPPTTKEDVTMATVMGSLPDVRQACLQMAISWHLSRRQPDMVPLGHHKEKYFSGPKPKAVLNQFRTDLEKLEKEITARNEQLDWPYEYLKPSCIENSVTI
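Xylenol orange chromogenic assay: hydroperoxide from 12hLO oxidises Fe(II), giving red-shifted Fe(III)-XO absorbance. Conditions: 150 nM enzyme, 40 uM arachidonic acid, 25 mM Hepes pH 7.0, 0.01% Triton X-100, 30 min, room temperature.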
PNC inhibitor – perinucleolar compartment assembly inhibition; activity change (PNC), negative = inhibition, % at 10 µM; 3.1% of 140,000 active; PC3M PTB-GFP, PNC prevalence imaging, 16 h; hits give low values;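 active = readout at or below -70, meaning at least 70% loss of cells showing the perinucleolar compartment, a nuclear body marking cancer cells; inconclusive = readout between -30 and a set limit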;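 note: plate controls were DMSO wells for no effect and camptothecin positive control wells for full effect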
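Read-out is percentage of cells bearing a perinucleolar compartment, from automated 20x imaging of fixed, Hoechst-stained PC3M PTB-GFP cells. Cells were seeded 4 h, then exposed 16 h to compound (23 nl of library stock) in duplicate plates.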
HPGD block – HPGD (human) dehydrogenase inhibition; P15428; purified HPGD, NADH fluorescence kinetic, PGE2 substrate; Potency, µM, inactives show at the top dose activity change, negative = inhibition, actives largely listed as inhibitors; 4.3% of 150,000 active; active = well fitted inhibition curve with a large enough effect, not every such curve was filed as active; inconclusive = small, poorly fitted or top-dose-only effect, or another doubt; inactive = no such curve, though single readings can be large or run the other way; note: potency is the fitted concentration of half-maximal effect
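NADH formation kinetics: reaction with 30 uM PGE2 and 1 mM NAD+ (final), 20 nM enzyme, Tris-HCl pH 8 with Tween 20, after 15 min compound preincubation at room temperature. Fluorescence change, last versus first of five reads.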
IMPase Li cell – cell-permeable IMPase inhibitors with lithium potentiation; CHO-M1 cells, IP1 TR-FRET (IP-One), carbachol + lithium; Potency, µM (doses to about 59.4 µM), for inactives: at the highest dose activity, negative = IMPase inhibition, hits mostly inhibitors; 0.35% of 210,000 active;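 note: IP1 builds up when IMPase is blocked and the TR-FRET signal falls; potency is the fitted concentration of half-maximal effect; plate controls were basal vehicle for no effect and high inhibitor control for full effect; nearly all actives have a fitted effect of over 50% in size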
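Lithium-sensitised IP1 accumulation assay; M1-expressing CHO cells treated 30 min at 37C with compound. Competitive antibody detection by time-resolved FRET followed a 10 min room-temperature lysis step.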
IMPase inh – cell-permeable inhibitors of inositol monophosphatase (IMPase); CHO-M1 cells, IP1 accumulation, HTRF TR-FRET ratio; inhibition (IP1 accumulation), % at 46.1 µM; 120,000 tested, under 10 active; AID 901; active = well fitted curve in the direction sought with a large enough effect in the signal ratio, not every such curve was filed as active; inconclusive = small, poorly fitted or top-dose-only effect, or a change in a side signal; inactive = no such curve, though single readings can be large or run the other way; the % refers to the signal ratio;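 note: cells stimulated with carbachol in lithium chloride buffer; plate controls were DMSO basal wells for no effect and reference inhibitor wells for full effect; higher means more IMPase inhibition seen as more IP1 and lower FRET ratio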
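The IP-One HTRF competitive assay in carbachol-stimulated CHO-M1 cells quantifies cellular IP1. Compounds spanned up to 46 uM final, and activity is expressed as AC50 from concentration-response fits of the ratio and donor data.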
Active calls of the source: *; u = inconclusive; x = no result given; [ ] = dose if it differs, or a comment. Unless noted, calls come from the whole dose curve; as a rule, active = well fitted curve in the direction sought with a large enough effect; inconclusive = small, poorly fitted or top-dose-only effect, or another doubt; inactive = no such curve, though single readings can be large; an effect the other way counts as inactive or inconclusive. Unless noted, % is set by controls: 0 for no effect and ±100 for the full control effect.

SMILES	ALDH1A1 inh	12-hLO inh	PNC inhibitor	HPGD block	IMPase Li cell	IMPase inh
COc1ccc(CNC(=O)CSc2nc3[nH]ncc3c(=O)n2-c2ccccc2Br)cc1	16µM*	x	x	x	1%	x
COc1ccc(N(CC(=O)Nc2ccc(C)c(C)c2)S(=O)(=O)c2ccc(C)cc2)cc1OC	x	x	x	x	x	-8
Cc1c(Cl)ccc2c(C(=O)NCCN3CCCCC3)cc(-c3ccccn3)nc12	2%	x	x	x	-3%	x
O=C1COc2ccc(C(=O)COC(=O)Cn3cnc4ccccc43)cc2N1	28µM*	-6%	u	-12%	18%[38.3 µM]	6
O=C(CN1CC(=O)Nc2ccccc21)NCCc1ccc(Cl)cc1Cl	u	x	x	x	-1%	x
Cc1cc(C)c2cc(CN(Cc3ccc4c(c3)OCO4)Cc3nnnn3Cc3ccco3)c(=O)[nH]c2c1	4.5µM*	-29%	6	-28%	24%[38.3 µM]	3
CN(C)c1ccc(C=NCC2(O)CCOC(C)(C)C2)cc1 (stereo not given)	0.45µM*	2%	26	-13%	20%[38.3 µM]	-1
CCc1ccc(C(=O)N2CCN(c3ccc(F)cc3)CC2)s1	-4%	-3%	u	-4%	18%[38.3 µM]	5
CCC(C)NC(=O)c1ccccc1NC(=O)CN1C(=O)c2cccc3cccc1c23 (stereo not given)	x	x	x	x	x	-6
Cc1nc2ccccc2c(-c2ccccc2)c1CC(=O)O	10%	0%	-10	-4%	-4%	x
Oc1ccc(-c2n[nH]c(=S)n2Cc2ccccc2)cc1	20µM*	-4%	4	u	20%[38.3 µM]	3
COc1cc(-c2ccc(N=Nc3ccc4c(S(=O)(=O)O)cc(S(=O)(=O)O)c(N)c4c3O)c(OC)c2)ccc1N=Nc1ccc2c(S(=O)(=O)O)cc(S(=O)(=O)O)c(N)c2c1O	u	-6%	x	14µM*	139%	u
CCOC(=O)c1sc(NC(=O)CSc2nncs2)c(C(=O)OCC)c1C	u	-13%	8	28µM*	0%[38.3 µM]	19
Cc1ccc(-c2nn(CC(=O)Nc3ccc4c(c3)nc3n4CCOC3)c(=O)c3ccccc23)cc1	-2%	-4%	25	u	10µM*	-1
COc1ccccc1OCCC(=O)OCC(=O)NC(C)c1ccccc1 (stereo not given)	2%	-1%	-84*	-10%	-1%	-6
Cc1ccccc1N/C(=C(/C(Cl)=C(Cl)Cl)[N+](=O)[O-])n1nnc2ccccc21	14µM*	-9%	-3	-15%	-10%[38.3 µM]	6
CCSc1nnc(-c2cc(Br)ccc2N=Cc2c(C)[nH]n(-c3ccccc3)c2=O)c(=O)[nH]1	u	x	x	x	6%	x
Cc1nc2c(sc3nc4c(cc32)COC(C)(C)C4)c(=O)o1	28µM*	1%	-16	-22%	1%	9
COc1ccc([C@@H](C)C(=O)c2ccc(O)cc2O)cc1	-6%	x	x	-17%	15%	x
Cc1sc2nc(CN3CCOCC3)[nH]c(=O)c2c1-c1ccccc1	-19%	-4%	-110*	1%	-13%	x
CC(C)CN1CCCC2(CCN(C(=O)c3cnccn3)CC2)C1	u	2%	x	-4%	26%	x
O=C(O)CCCCCNC(=O)c1cccc(Br)c1	10%	-2%	27	-10%	-4%[38.3 µM]	-1
Brc1cc2[nH]cnc2c2ccccc12	14µM*	2%	5	22µM*	-26%[38.3 µM]	u
CCc1ccc(OCc2ccccc2C(=O)Nc2ccc3nc(C)cc(N)c3c2)cc1	-5%	-7%[0.00818 µM]	x	-15%	16%	x
COc1ccc(C2=C/C(=C\c3cccc(OC(C)=O)c3)C(=O)O2)cc1	25µM*	-9%	1	-20%	21%	x
SMILES	ALDH1A1 inh	12-hLO inh	PNC inhibitor	HPGD block	IMPase Li cell	IMPase inh
COC(=O)c1ccc(NC2c3ncccc3C(=O)N2Cc2cccs2)cc1 (stereo not given)	u	x	x	x	0%	x
CCc1cc2c(nc1CC)CCN(CC/C(C)=N/O[C@@H](C)CN1CCCCc3nc(C)c(C)cc31)C2	6%[13.5 µM]	x	x	x	x	x
Cc1ccc(Cc2c(C)nc3nc(SCC(=O)NCc4ccco4)nn3c2C)cc1	-10%	-14%	u	-20%	13%[38.3 µM]	5
N#C/C(C(=O)c1ccccc1)=C1/SC=C(N)N1c1ccccc1	3.2µM*	-9%	27	20µM*	-17%[38.3 µM]	3
O=C1CCC[C@H]2OC12[C@@H](O)CCc1ccccc1 (stereo not given in full)	23%[13.5 µM]	x	x	x	x	x
Cc1ccc(C(C2=C(O)CC(C)(C)CC2=O)C2C(=O)CC(C)(C)CC2=O)s1 (stereo not given)	8.9µM*	-15%	-12	3.2µM*	-3%[38.3 µM]	-2
Cn1c(=O)c2c(nc(CN3CCC(C(N)=O)CC3)n2Cc2c(Cl)cccc2Cl)n(C)c1=O	14µM*	1%	u	-2%	19%[38.3 µM]	16

High-throughput results from PubChem BioAssay.
